# Only some compounds are listed: those with a hit (about 7.5% of all), similar ones and a draw of the others.
# Luc counter = Counterscreen for Luciferase (Kinase-Glo TM) Inhibition | Luciferin 4-monooxygenase (Photuris pensylvanica), Q27757 | Kinase-Glo luciferase, ATP luminescence, 8 min | Potency, µM (titrated, usually from 38.3 µM), for the others: at the highest dose activity change, negative = inhibition, usual class: inhibitors | 200,000 tested, 0.28% active | AID 1379, 2008; note: % is set by controls: 0 for no effect and ±100 for the full control effect; nearly all actives have a fitted effect of over 60% in size
#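 Kinase-Glo luciferase light output from ATP and luciferin was measured with 10 uM ATP, within the enzyme's linear range. Buffer: 50 mM imidazole pH 7.2, 50 mM KCl, 7 mM MgCl2, 0.01% Tween 20, 0.05% BSA; luminescence read after 8 min at ambient temperature.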
# FLuc modulator = qHTS profiling assay for firefly luciferase inhibitor/activator using purifed enzyme and Km concentrations of substrates (counterscreen for miR-21 project); purified FLuc, Km substrates, luminescence inhibition; 360,000 tested, 6.9% active; Luciferin 4-monooxygenase (Photinus pyralis), P08659; Potency, µM (titrated, usually from 57.5 µM), for inactives: at the highest dose activity change, negative = inhibition, usual class: inhibitors; AID 588342, 2011;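 note: plate controls were vehicle for no effect and reference inhibitor for full effect; nearly all actives have a fitted effect of over 55% in size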
# Target sequence (P08659 whole entry, looked up): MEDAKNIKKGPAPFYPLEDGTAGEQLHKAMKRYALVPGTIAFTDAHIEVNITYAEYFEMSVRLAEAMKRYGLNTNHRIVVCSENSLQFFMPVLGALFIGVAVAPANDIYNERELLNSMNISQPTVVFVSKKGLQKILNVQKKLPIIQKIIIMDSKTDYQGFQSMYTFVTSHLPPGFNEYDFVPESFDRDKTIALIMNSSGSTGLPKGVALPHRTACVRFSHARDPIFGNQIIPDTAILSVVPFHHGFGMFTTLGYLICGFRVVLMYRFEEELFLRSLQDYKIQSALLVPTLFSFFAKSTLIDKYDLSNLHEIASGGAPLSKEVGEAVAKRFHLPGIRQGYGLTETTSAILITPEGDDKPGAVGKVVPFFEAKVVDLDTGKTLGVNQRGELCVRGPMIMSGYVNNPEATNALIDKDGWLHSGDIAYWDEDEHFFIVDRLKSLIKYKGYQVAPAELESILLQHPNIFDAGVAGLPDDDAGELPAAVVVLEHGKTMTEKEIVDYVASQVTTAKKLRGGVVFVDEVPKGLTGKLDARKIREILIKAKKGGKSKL
#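 Purified P. pyralis luciferase (10nM final) with 10uM D-luciferin and 10uM ATP (Km levels) in 50mM Tris acetate pH 7.5, 10mM Mg acetate, 0.01% Tween-20, 0.05% BSA; qHTS 6-point titration, ~60 µM downward; luminescence read.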
# ELG1 genotoxic = qHTS screen for small molecules that induce genotoxicity in human embryonic kidney (HEK293T) cells expressing luciferase-tagged ELG1; HEK293T ELG1-luciferase reporter, luminescence, 16 h; 330,000 tested, 1.3% active; Potency, µM (highest dose often 46 µM), without a hit: at the top dose activity change, positive = activation, usual class: activators; note: % of control where 0% means no effect; nearly all actives have a fitted effect of over 60% in size
#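 After overnight (16 hr) compound treatment at 37 °C, ELG1-luciferase HEK293T cells were lysed with ONE-Glo; luminescence quantified 30 min later at room temperature.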
# SMN2 splice enh = qHTS Assay for Enhancers of SMN2 Splice Variant Expression | Potency, µM (top dose mostly 46.1 µM), inactives show at the top dose activity change, positive = activation, most hits filed as activators | 210,000 tested, 2.8% active | HEK293 SMN2-luciferase splicing reporter, luminescence, 30-36 h; note: % of control where 0% means no effect; nearly all actives have a fitted effect of over 55% in size
#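 HEK293 cells carry an SMN2 minigene-luciferase reporter in which exon 7 inclusion puts luciferase in frame. Cells were seeded at 2000 cells/well, attached for 10-12 hours, then exposed to compounds for 30-36 hours at 37C before ONE-Glo luminescence.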
# Rab9 prom act = qHTS Assay for Rab9 Promoter Activators; Huh7 Rab9 promoter-luciferase reporter, luminescence, 24 h; Potency, µM (top dose mostly 9.22 µM), inactives show top-dose activation, negative = inhibition, hits mostly activators; 320,000 tested, 2.8% active; note: % of control where 0% means no effect; nearly all actives have a fitted effect of over 60% in size
#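 Quantitative HTS format; Huh7 Rab9-luciferase reporter cells (1500/well) receive compound 2 h post-plating, incubate 24 h at 37 °C, then get luciferase reagent for 10 min before luminescence reading.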
# NPC1 prom act = qHTS Assay for NPC1 Promoter Activators; AID 485313, 2010; Potency, µM (series often up to 9.22 µM), for inactives: at the highest dose activation, hits mostly activators; Huh7 NPC1 promoter luciferase reporter, 24 h; 320,000 tested, 2.4% active; note: % of control where 0% means no effect; nearly all actives have a fitted effect of over 60% in size
#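 Readout is luciferase luminescence, reflecting NPC1 promoter activation in stably transfected Huh7 cells after 24 h compound exposure at 37 °C in reduced-serum medium with 10% FBS.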
# Numbers without * were called inactive; ? = inconclusive; · = not tested or not shown; [ ] = another dose, or the depositor's remark. Calls come from the whole dose curve; as a rule, active = well fitted curve in the direction sought with a large enough effect; inconclusive = small, poorly fitted or top-dose-only effect, or another doubt; inactive = no such curve, though single readings can be large; an effect the other way counts as inactive or inconclusive. Potency is the fitted concentration of half-maximal effect.
SMILES,Luc counter,FLuc modulator,ELG1 genotoxic,SMN2 splice enh,Rab9 prom act,NPC1 prom act
O=C(C1=NNCC1c1ccccc1)C1OC1c1ccccc1 (stereo not given),·,3%,-8%,·,-4%,3%
CCCn1c(=O)c(C(=O)Nc2ncccc2O)c(O)c2ccccc21,·,-3%,-11%,·,1%,7%
Cc1ccc(S(=O)(=O)c2nc(Cc3ccccc3)oc2N2CCOCC2)cc1,·,-1%,3%,·,-7%,2%
O=C(Nc1ccc2c(c1)C(=O)N(CC1CCCO1)C2=O)c1ccc(Cl)c(Cl)c1 (stereo not given),-2%,5.4µM*,14%,-78%,-13%,-8%
CCC(=O)N1c2ccc(S(=O)(=O)CCC(=O)N3CCN(c4ccccc4F)CC3)cc2CC1C (stereo not given),·,5%,2%,·,0%,0%
COc1ccccc1/C=C/C=N/n1c(-c2ccc(F)cc2)n[nH]c1=S,·,?,0%,·,2%,3%
O=C(Nc1nc2ccc(Cl)cc2s1)c1ccc(S(=O)(=O)N2CCCC2)cc1,·,1%,·,·,·,·
Cc1cccc(C(=O)OCC(=O)Nc2ccc3c(c2)OCCO3)c1,·,19µM*,10%,·,12%,8%
CCOC(=O)c1ccc(N/C=C/C(=O)C(C)(C)C)cc1,-1%,3µM*,?,?,3.5µM*,3.5µM*
Cc1ccnc(Nc2nc(-c3c(C)nc4sccn34)cs2)c1,19%,8.5µM*,-6%,-71%,-4%,11%
Cc1cccc(C(C)C)c1NC(=O)c1cc2ccccc2o1,·,1%,-6%,·,1%,-3%
CC(=O)Nc1nnc(-c2ccc3c(c2)CCCC3)o1,11%,12µM*,?,?,4µM*,?
CCCCOc1ccc(CSc2nncn2N)cc1,-5%,?,?,26%,?,?
C[C@H]1Cc2c(COc3ccccc3)nc3c(c2CO1)CN(C(=O)C1CC1)CC3,-3%[7.66 µM],·,·,5%[9.22 µM],·,·
O=C(O)C(=O)Nc1nc(-c2ccc3c(c2)OCCO3)cs1,·,9.5µM*,16%,·,2%,-2%
CCOC(=O)c1sc(NC(=O)c2ccccc2OC)nc1C,10µM*,0.43µM*,1.8µM*,2.5µM*,28%,1%
CCS(=O)(=O)N1CCN(c2ccccc2F)CC1,2%,-2%,3%,0%,-8%,-3%
CC(C)CCN(C(=O)Nc1ccccc1)C(C)c1cccs1 (stereo not given),-4%,-8%,-1%,3%,-8%,1%
CC[C@H](C)C(=O)O[C@H]1CCC=C2C=C[C@H](C)[C@H](CC[C@@H]3C[C@@H](O)CC(=O)O3)[C@H]21,-4%,-11%,7%,?,-14%[46.1 µM],-17%[46.1 µM]
COc1cc(/C=N/NC(=O)c2ccc(C)nc2)cc([N+](=O)[O-])c1O,-7%,21µM*,-2%,2%,2%,0%
COc1cccc(Cn2c(SCC(=O)N3CCN(c4ccc(F)cc4)CC3)nc3ccccc32)c1,·,-1%,·,-8%,·,·
COc1ccc(-c2nn(-c3ccccc3)cc2C(=O)Nc2ccc(C(=O)O)cc2)cc1OC,·,4.3µM*,16%,·,16%,18%
O=c1[nH]c(SCCOc2ccccc2F)nc2ccccc12,1%,27µM*,8%,·,18%,12%
Cc1[nH]n(-c2ccccc2)c(=O)c1N=Nc1ccccc1,-1%,4.8µM*,?,14µM*,?,?
Cc1cc(NC(=O)c2cccnc2Cl)ccc1NC(=O)c1cc2ccccc2o1,·,-6%,-21%,·,-5%,-4%
SMILES,Luc counter,FLuc modulator,ELG1 genotoxic,SMN2 splice enh,Rab9 prom act,NPC1 prom act
COC(=O)c1ccc(-c2nc3cc(N)ccc3o2)cc1,-7%,1.2µM*,?,?,?,22%
NC(=O)CSc1nc(-c2ccccc2Cl)ns1,-7%,?,13%,?,3.2µM*,?
Cc1ccc(C(=O)NCC(=O)OCCCOC(=O)CNC(=O)c2ccc(C)cc2)cc1,·,?,2%,·,1%,1%
O=C1CCC(=O)N1c1cccc(-c2nc3ccccc3o2)c1,-4%,?,3%,-1%,3%,4%
Oc1ccccc1N1CCN(c2ccc3ccccc3n2)CC1,·,5.4µM*,?,·,0.4µM*,1.3µM*
CCOc1nc(-c2ccccc2)ccc1-c1noc(-c2ccc(C)cc2)n1,·,-17%,·,-18%,·,·
COc1ccccc1-c1nnc(SCC(=O)N2CCOCC2)o1,1%,?,4%,8.9µM*,18%,15%
COc1ccccc1Nc1ccc(NC(=O)c2cccc([N+](=O)[O-])c2C)cc1,·,-16%,-13%,·,0%[1.84 µM],0%
Cc1cc2nc(-c3cccc(NC(=O)c4ccc(Br)o4)c3C)oc2cc1C,-12%,4.3µM*,-3%,-17%,21%,26%
Cc1ccc(NC(=O)COC(=O)C2CC2(Cl)Cl)cc1C (stereo not given),3%,8.5µM*,3%,-8%,-1%,1%
NC(=O)[C@H]1CC2(CC(c3cccc(NC(=O)COc4ccc(Cl)cc4)c3)=NO2)CN1C(=O)c1ccccc1C(=O)c1ccccc1 (stereo not given in full),·,?,-11%,·,-4%,-3%
Cc1ccc(-c2nn(CCC(N)=O)c(=O)c3ccccc23)cc1,·,-1%,13%,?,-6%,-2%
O=C(NCC1CCCO1)C(c1cccnc1)N(C(=O)Cc1cccs1)c1ccccc1 (stereo not given),-12%,11µM*,10%,-5%,?,?
Cc1c(/C=N\NC(=O)c2csc3ccccc23)cnn1C,-1%,?,8%,-2%,15%,2%
CC(=O)c1ccc(OCc2cc(C(=O)N3CCC(Oc4ccccc4C)CC3)no2)cc1,·,19µM*,15%,·,?,?
O=C(N/N=C/c1ccc([N+](=O)[O-])cc1)c1ccc(NS(=O)(=O)c2cccs2)cc1,·,21µM*,1%,·,6%,0%
CN(/N=C/c1c[nH]c2ccccc12)c1cnn(-c2ccc(F)c(Cl)c2)c(=O)c1Cl,-2%,13µM*,3%,8%,11%,-1%
Cc1cc2oc(=O)cc(-c3ccccc3)c2c(C)c1-c1cccc(N)c1,3%[39.9 µM],·,·,·,·,·
CCCCN(CC)C(=O)CSc1c2c(nc3ccc(Cl)cc13)CCCC2,·,3%,·,-13%,·,·
CC(=O)Nc1sc(NC(=O)c2ccc(C)cc2)nc1-c1cccs1,2%,-14%,7%,11µM*,-7%,-3%
Oc1ccc(Br)cc1/C=N/n1c(COc2ccccc2)n[nH]c1=S,·,3%,0%,·,-3%,-3%
Cc1ccc(NC(=O)c2sc3nc4n(c(=O)c3c2C)CCCCC4)c(Br)c1,·,3%,·,·,·,·
O=C(CCS(=O)(=O)c1ccccc1)NC1CCCCC1,·,17µM*,15µM*,·,?,25%

# Screening data: PubChem, National Center for Advancing Translational Sciences (NCATS)
